# Test results: the supplement of paper PMC12282887
# ± gives the standard deviation of the averaged measurements.
# Assays:
# Assay in all cases: promoter activity interaction Z-score (Lux/OD deviation from empty-vector control); higher = stronger promoter induction by the compound
# [1] = tested on: E. coli BW25113 acrABp lux reporter
# Outline: (§1)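 Wild-type E. coli BW25113 and three single-gene deletion strains, each carrying a low-copy luxCDABE promoter reporter, were grown at 37°C in 40 µl LB Lennox per well of a 384-well plate. Every compound was applied at four 1:2 dilutions in biological duplicates, and OD600 and luminescence were read every 30 min for 12 h. Integration covered 0–8 h for wild type and 1–9 h for deletion strains, and wells under 10% of the median growth value were removed. Scores are Z-transformed residuals of growth-normalised luminescence fitted against a control.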
# [2] = tested on: E. coli BW25113 marRABp lux reporter
# Outline: as §1
# [3] = tested on: E. coli BW25113 micFp lux reporter
# Outline: as §1
# [4] = tested on: E. coli BW25113 ompFp lux reporter
# Outline: as §1
# [5] = tested on: E. coli BW25113 robp lux reporter
# Outline: as §1
# [6] = tested on: E. coli BW25113 soxSp lux reporter
# Outline: as §1
# [7] = tested on: E. coli BW25113 tolCp lux reporter
# Outline: as §1
# [8] = 24.3 µg/ml, genetic background: wild type
# [9] = 24.3 µg/ml, genetic background: ΔmarA
# [10] = 24.3 µg/ml, genetic background: Δrob
# [11] = 24.3 µg/ml, genetic background: ΔsoxS
# [12] = 48.5 µg/ml, genetic background: wild type
# [13] = 48.5 µg/ml, genetic background: ΔmarA
# [14] = 48.5 µg/ml, genetic background: Δrob
# [15] = 48.5 µg/ml, genetic background: ΔsoxS
# [16] = 97.1 µg/ml, genetic background: wild type
# [17] = 97.1 µg/ml, genetic background: ΔmarA
# [18] = 97.1 µg/ml, genetic background: Δrob
# [19] = 97.1 µg/ml, genetic background: ΔsoxS
# [20] = 194.2 µg/ml, genetic background: wild type
# [21] = 194.2 µg/ml, genetic background: ΔmarA
# [22] = 194.2 µg/ml, genetic background: Δrob
# [23] = 194.2 µg/ml, genetic background: ΔsoxS
compound,measurement,setting,value
Cn1c(=O)c2c(ncn2C)n(C)c1=O [Caffeine],promoter activity interaction Z-score,[1]; [8],-0.0906 ± 0.17
same,promoter activity interaction Z-score,[1]; [9],1.25 ± 2.5
same,promoter activity interaction Z-score,[1]; [10],0.229 ± 0.12
same,promoter activity interaction Z-score,[1]; [11],0.234 ± 0.23
same,promoter activity interaction Z-score,[1]; [12],0.0551 ± 0.06
same,promoter activity interaction Z-score,[1]; [13],0.244 ± 1.1
same,promoter activity interaction Z-score,[1]; [14],0.254 ± 0.35
same,promoter activity interaction Z-score,[1]; [15],0.3 ± 0.18
same,promoter activity interaction Z-score,[1]; [16],0.0174 ± 0.31
same,promoter activity interaction Z-score,[1]; [17],0.17 ± 0.29
same,promoter activity interaction Z-score,[1]; [18],0.132 ± 0.014
same,promoter activity interaction Z-score,[1]; [19],0.864 ± 1
same,promoter activity interaction Z-score,[1]; [20],0.303 ± 0.24
same,promoter activity interaction Z-score,[1]; [21],-0.0252 ± 0.29
same,promoter activity interaction Z-score,[1]; [22],0.0753 ± 0.22
same,promoter activity interaction Z-score,[1]; [23],0.762 ± 0.37
same,promoter activity interaction Z-score,[2]; [8],0.925 ± 0.19
same,promoter activity interaction Z-score,[2]; [9],1.52 ± 0.3
same,promoter activity interaction Z-score,[2]; [10],0.0874 ± 0.094
same,promoter activity interaction Z-score,[2]; [11],0.874 ± 0.41
same,promoter activity interaction Z-score,[2]; [12],1.58 ± 0.15
same,promoter activity interaction Z-score,[2]; [13],1.47 ± 0.32
same,promoter activity interaction Z-score,[2]; [14],-0.0293 ± 0.12
same,promoter activity interaction Z-score,[2]; [15],1.28 ± 0.27
same,promoter activity interaction Z-score,[2]; [16],1.63 ± 0.018
same,promoter activity interaction Z-score,[2]; [17],2.83 ± 0.69
same,promoter activity interaction Z-score,[2]; [18],0.0326 ± 0.04
same,promoter activity interaction Z-score,[2]; [19],1.55 ± 0.65
same,promoter activity interaction Z-score,[2]; [20],3.65 ± 0.97
same,promoter activity interaction Z-score,[2]; [21],4.03 ± 0.93
same,promoter activity interaction Z-score,[2]; [22],0.103 ± 0.13
same,promoter activity interaction Z-score,[2]; [23],2.91 ± 1.6
same,promoter activity interaction Z-score,[3]; [8],1.28 ± 0.39
same,promoter activity interaction Z-score,[3]; [9],1.01 ± 0.13
same,promoter activity interaction Z-score,[3]; [10],0.0768 ± 0.058
same,promoter activity interaction Z-score,[3]; [11],1.65 ± 0.72
same,promoter activity interaction Z-score,[3]; [12],2.71 ± 0.15
same,promoter activity interaction Z-score,[3]; [13],1.72 ± 0.17
same,promoter activity interaction Z-score,[3]; [14],-0.0682 ± 0.092
same,promoter activity interaction Z-score,[3]; [15],2.27 ± 0.1
same,promoter activity interaction Z-score,[3]; [16],3.93 ± 0.29
same,promoter activity interaction Z-score,[3]; [17],3.13 ± 0.049
same,promoter activity interaction Z-score,[3]; [18],-0.0129 ± 0.082
same,promoter activity interaction Z-score,[3]; [19],4.2 ± 0.47
same,promoter activity interaction Z-score,[3]; [20],9.84 ± 0.76
same,promoter activity interaction Z-score,[3]; [21],6.96 ± 1.9
same,promoter activity interaction Z-score,[3]; [22],0.216 ± 0.022
same,promoter activity interaction Z-score,[3]; [23],9.87 ± 0.2
same,promoter activity interaction Z-score,[4]; [8],0.171 ± 0.69
same,promoter activity interaction Z-score,[4]; [9],0.0413 ± 0.047
same,promoter activity interaction Z-score,[4]; [10],0.636 ± 0.1
same,promoter activity interaction Z-score,[4]; [11],0.0579 ± 0.15
same,promoter activity interaction Z-score,[4]; [12],0.648 ± 0.61
same,promoter activity interaction Z-score,[4]; [13],0.121 ± 0.51
same,promoter activity interaction Z-score,[4]; [14],-0.106 ± 0.46
same,promoter activity interaction Z-score,[4]; [15],-0.0276 ± 0.3
same,promoter activity interaction Z-score,[4]; [16],-0.351 ± 0.49
same,promoter activity interaction Z-score,[4]; [17],0.00292 ± 0.16
same,promoter activity interaction Z-score,[4]; [18],-0.133 ± 0.69
same,promoter activity interaction Z-score,[4]; [19],0.291 ± 0.42
same,promoter activity interaction Z-score,[4]; [20],0.651 ± 0.51
same,promoter activity interaction Z-score,[4]; [21],0.268 ± 0.19
same,promoter activity interaction Z-score,[4]; [22],0.227 ± 0.64
same,promoter activity interaction Z-score,[4]; [23],0.245 ± 0.21
same,promoter activity interaction Z-score,[5]; [8],0.0869 ± 0.41
same,promoter activity interaction Z-score,[5]; [9],1.13 ± 1.2
same,promoter activity interaction Z-score,[5]; [10],0.442 ± 0.56
same,promoter activity interaction Z-score,[5]; [11],1.35 ± 0.27
same,promoter activity interaction Z-score,[5]; [12],1.03 ± 0.53
same,promoter activity interaction Z-score,[5]; [13],-0.488 ± 0.27
same,promoter activity interaction Z-score,[5]; [14],0.545 ± 0.89
same,promoter activity interaction Z-score,[5]; [15],1.19 ± 0.12
same,promoter activity interaction Z-score,[5]; [16],-0.142 ± 0.26
same,promoter activity interaction Z-score,[5]; [17],-0.194 ± 0.34
same,promoter activity interaction Z-score,[5]; [18],-0.0955 ± 0.42
same,promoter activity interaction Z-score,[5]; [19],-0.0533 ± 0.92
same,promoter activity interaction Z-score,[5]; [20],-0.121 ± 0.73
same,promoter activity interaction Z-score,[5]; [21],-0.257 ± 0.088
same,promoter activity interaction Z-score,[5]; [22],0.111 ± 1.4
same,promoter activity interaction Z-score,[5]; [23],-1.19 ± 0.4
same,promoter activity interaction Z-score,[6]; [8],-0.0276 ± 0.14
same,promoter activity interaction Z-score,[6]; [9],0.29 ± 0.3
same,promoter activity interaction Z-score,[6]; [10],0.512 ± 0.15
same,promoter activity interaction Z-score,[6]; [11],-0.000875 ± 0.083
same,promoter activity interaction Z-score,[6]; [12],0.149 ± 0.051
same,promoter activity interaction Z-score,[6]; [13],0.331 ± 0.32
same,promoter activity interaction Z-score,[6]; [14],0.0369 ± 0.011
same,promoter activity interaction Z-score,[6]; [15],0.0413 ± 0.11
same,promoter activity interaction Z-score,[6]; [16],0.0939 ± 0.035
same,promoter activity interaction Z-score,[6]; [17],0.405 ± 0.044
same,promoter activity interaction Z-score,[6]; [18],0.395 ± 0.12
same,promoter activity interaction Z-score,[6]; [19],0.167 ± 0.44
same,promoter activity interaction Z-score,[6]; [20],0.212 ± 0.044
same,promoter activity interaction Z-score,[6]; [21],0.529 ± 0.026
same,promoter activity interaction Z-score,[6]; [22],0.257 ± 0.16
same,promoter activity interaction Z-score,[6]; [23],0.6 ± 0.85
same,promoter activity interaction Z-score,[7]; [8],-0.298 ± 0.42
same,promoter activity interaction Z-score,[7]; [9],0.922 ± 0.83
same,promoter activity interaction Z-score,[7]; [10],-0.0951 ± 0.85
same,promoter activity interaction Z-score,[7]; [11],0.425 ± 0.39
same,promoter activity interaction Z-score,[7]; [12],0.642 ± 1.2
same,promoter activity interaction Z-score,[7]; [13],0.724 ± 0.083
same,promoter activity interaction Z-score,[7]; [14],-0.684 ± 0.056
same,promoter activity interaction Z-score,[7]; [15],0.896 ± 0.56
same,promoter activity interaction Z-score,[7]; [16],0.921 ± 0.51
same,promoter activity interaction Z-score,[7]; [17],0.55 ± 0.57
same,promoter activity interaction Z-score,[7]; [18],-0.368 ± 0.11
same,promoter activity interaction Z-score,[7]; [19],1.64 ± 0.38
same,promoter activity interaction Z-score,[7]; [20],1.37 ± 0.41
same,promoter activity interaction Z-score,[7]; [21],1.61 ± 1.5
same,promoter activity interaction Z-score,[7]; [22],0.892 ± 0.67
same,promoter activity interaction Z-score,[7]; [23],0.579 ± 1
